In all, about 100,000 compounds went through this assay and about 770 (0.77%) were called active. Cut-off read from the data, not from the text of the source: active = inhibition above about 50%; inactive = the rest. Shown is part of a subset that was picked to be rich in actives.
target: Gag-Pol polyprotein (Human immunodeficiency virus type 1 group M subtype B (isolate HXB2)) (UniProt P04585); assay: RNase H inhibition, HIV 1 Gag Pol polyprotein, FRET biochemical assay, screening (AID 372); conditions: HIV-1 RT RNase H, FRET RNA/DNA substrate fluorescence; at 10 µM; active compounds read high

| Structure (SMILES) | inhibition |
| --- | --- |
| Clc1cccc(NCc2ccncc2)c1 | 2% (inactive) |
| CC(=O)NN1C(=O)/C(=C\c2ccc(I)o2)SC1=S | 0% (inactive) |
| CCCC1=C(C(=O)OCC)C(c2cccs2)C(C#N)=C(N)O1 (centres undefined) | 56% (active) |
| Cc1onc(-c2ccccc2Cl)c1C(=O)N1CCN(c2ccc(Cl)cc2[N+](=O)[O-])CC1 | 55% (active) |
| O=C1/C(=C\c2ccc(O)cc2)SC(=S)N1c1ccc(Cl)cc1 | 36% (inactive) |
| COc1cc(N/C=C(/C#N)c2nc(-c3ccc(OC)c(OC)c3)cs2)c(OC)cc1Cl | 48% (inactive) |
| Cc1ccc(NC(=O)c2ccc3c(c2)C(=O)N(c2ccc([N+](=O)[O-])cc2)C3=O)cc1 | 17% (inactive) |
| COc1ccc(OS(=O)(=O)c2cc(Cl)c(Cl)cc2Cl)cc1 | 31% (inactive) |
| CN(C)c1ccc(/C=C(\C#N)c2nc(-c3ccc4c(c3)OCO4)cs2)cc1 | 16% (inactive) |
| O=C1S/C(=C/c2cccc(O)c2)C(=O)N1c1ccccc1 | 24% (inactive) |
| Cn1c(=O)c2c(nc(Sc3nc4ccccc4o3)n2C)n(C)c1=O | 0% (inactive) |
| CC(c1ccccc1)C1CC(=O)N(c2ccc(F)cc2)C1=O (centres undefined) | 0% (inactive) |
| COc1ccc(-n2nc3cc(C)c(NC(=O)c4cc(Cl)ccc4Cl)cc3n2)cc1 | 35% (inactive) |
| O=C1C(=O)N(c2nc3ccccc3s2)C(c2ccccc2F)/C1=C(/O)c1ccccc1 (centres undefined) | 8% (inactive) |
| CCN(CC)c1ccc(N=Cc2c[nH]c3ccccc23)cc1 | 4% (inactive) |
| CC1(C)Cc2cc3c(=O)[nH]c(=S)[nH]c3nc2CO1 | 0% (inactive) |
| Cc1ccc(C(=O)Nc2cc(C)cc(C)c2)cc1 | 0% (inactive) |
| CC1=C(C(=O)Nc2ccc(Br)cc2)C(c2ccc(C)cc2)NC(=S)N1 (centres undefined) | 57% (active) |
| CCOc1ccc(/C=N/N2CCN(Cc3cccc4ccccc34)CC2)cc1OC | 13% (inactive) |
| O=C(NC(=S)Nc1cc(Cl)c(Cl)cc1Cl)c1ccc(F)cc1 | 13% (inactive) |
| C/C(=C\c1cccc2ccccc12)[N+](=O)[O-] | 53% (active) |
| C#CCOc1ccc(C=C2C(=O)NC(=S)NC2=O)cc1Br | 19% (inactive) |
| O=C(Cc1ccccc1Cl)c1ccc(O)cc1O | 7% (inactive) |
| CC(C)COc1ccc(/C=C2\SC(=S)NC2=O)cc1 | 22% (inactive) |
| O=C(/C=C/c1ccc(-c2ccccc2[N+](=O)[O-])o1)Nc1ccc(-c2nc3ncccc3o2)cc1 | 16% (inactive) |

| Structure (SMILES) | inhibition |
| --- | --- |
| CC1=NN(C(=O)c2cccc(O)c2)C(O)(c2ccc(Br)cc2)C1 (centres undefined) | 8% (inactive) |
| Cc1ccccc1N1C(=O)/C(=C\c2ccco2)C(=O)N(c2ccccc2)C1=S | 49% (inactive) |
| COc1ccc(C2CC(=O)C3=C(C2)NC(C)=C(C(=O)OCC(C)C)C3c2ccc(OC)c(OC)c2)cc1 (centres undefined) | 8% (inactive) |
| COc1ccc(OC)c(CN2CCN(Cc3cccc(Br)c3)CC2)c1 | 5% (inactive) |
| COc1cc2ccccc2cc1C(=O)Nc1ccc(Br)cc1F | 18% (inactive) |
| O=C(COc1ccc([N+](=O)[O-])cc1)Nc1ccc2oc(-c3cccc(Cl)c3)nc2c1 | 9% (inactive) |
| CC(=O)C1=C(C)NC(SCC(=O)c2ccc(C)cc2)=C(C#N)C1c1ccc(Br)cc1 (centres undefined) | 18% (inactive) |
| Cc1ccc(C2=CC(=O)N(c3cccc(C(F)(F)F)c3)C2=O)cc1 | 10% (inactive) |
| O=C(N/N=C/c1ccc2ccccc2c1)c1ccc(O)c(O)c1 | 73% (active) |
| Brc1ccc(N2COc3ccc4ccccc4c3C2)cc1 | 18% (inactive) |
| COc1ccc(C(NC(=O)C(C)C)c2ccc3cccnc3c2O)cc1OC (centres undefined) | 5% (inactive) |
| CCOC(=O)C1=C(C)NC2=C(C(=O)CC(c3ccc(OC)cc3)C2)C1c1ccc(OC)c(OC)c1 (centres undefined) | 11% (inactive) |
| O=C(NC(=S)Nc1ccc2oc(-c3ccc(Cl)cc3)nc2c1)c1ccc(F)cc1 | 57% (active) |
| O=C1CC(c2ccccc2)CC(O)=C1C=NCCN1CCNCC1 (centres undefined) | 0% (inactive) |
| N#C/C(=C\c1ccc(-c2ccccc2)o1)C(=O)NCc1ccccc1 | 16% (inactive) |
| CC(=O)Nc1nc(-c2ccc(Cl)cc2)nc(C)c1C(C)=O | 3% (inactive) |
| CCOc1ccc(N(CC(=O)NCCSCc2ccc(C)cc2)S(C)(=O)=O)cc1 | 16% (inactive) |
| Cc1ccc(C)n1-c1ccc(C(=O)O)c(O)c1 | 99% (active) |
| Cc1ccc(C(=O)O)cc1NC(=O)C1CC=CCC1C(=O)O (centres undefined) | 10% (inactive) |
| CCOC(=O)C1=C(C)N=c2s/c(=C\c3ccc(-c4ccc(Cl)cc4Cl)o3)c(=O)n2C1c1ccc(OC)cc1 (centres undefined) | 12% (inactive) |
| S=C(NCCc1ccccc1)Nc1ccc(Cl)cc1Cl | 46% (inactive) |
| N/C(=N/OC(=O)c1cccc([N+](=O)[O-])c1)c1nonc1N | 14% (inactive) |
| COc1ccc(C(Nc2ccccc2)P(=O)(OC(C)C)OC(C)C)cc1 (centres undefined) | 10% (inactive) |
| O=C(Nc1ccc(-c2nc(-c3ccccc3)c3cc(NC(=O)c4cccs4)ccc3n2)cc1)c1cccs1 | 52% (active) |
| Cn1c(-c2ccccn2)nc2ccccc21 | 2% (inactive) |

| Structure (SMILES) | inhibition |
| --- | --- |
| COC(=O)c1ccc(/C=C2\SC(=NCc3ccccc3)N(Cc3ccccc3)C2=O)cc1 | 59% (active) |
| NC(=O)c1cccc2c1NC(C(=O)O)C1CC=CC21 (centres undefined) | 22% (inactive) |
| Cn1c(/C=C/c2cccc(Oc3ccccc3)c2)c([N+](=O)[O-])c(=O)n(C)c1=O | 54% (active) |
| O=C(NC(=S)Nc1cc([N+](=O)[O-])ccc1F)c1cccc(I)c1 | 4% (inactive) |
| Cc1ccc(OCCOc2ccc(Cl)cc2/C=C2\SC(=S)NC2=O)c(C)c1 | 43% (inactive) |
| CCOC(=O)Cc1csc(NC(=O)COc2c(C)cccc2C)n1 | 5% (inactive) |
| O=C(Nc1ccc(-c2cc3ccccc3oc2=O)cc1)c1cccc(F)c1 | 58% (active) |
| COc1ccc2ccccc2c1/C=C1\SC(=Nc2cccc(Cl)c2C)NC1=O | 35% (inactive) |
| N#C/C(=C\c1cc(Br)ccc1OCc1ccccc1)C(N)=O | 10% (inactive) |
| COc1ccc(C(=O)NC(=S)Nc2ccc(C)c(Cl)c2)cc1[N+](=O)[O-] | 5% (inactive) |
| Nc1nnc(SCC(=O)Nc2ccccc2-c2ccccc2)s1 | 0% (inactive) |
| COc1cccc(/C=N\NC(=O)CNc2ccccc2C)c1 | 5% (inactive) |
| CCOc1ccc(NC(=S)NC(=O)/C=C/c2ccc(OC)cc2)c([N+](=O)[O-])c1 | 60% (active) |
| CCOC(=O)CNC(=O)c1cccc([N+](=O)[O-])c1 | 15% (inactive) |
| Cc1cccc(OC(=O)c2cccc([N+](=O)[O-])c2)c1 | 6% (inactive) |
| COc1ccccc1C1NC(=O)NC(C)=C1C(=O)OC(C)C (centres undefined) | 8% (inactive) |
| O=C1C(=O)N(c2ccccc2)C(c2ccc([N+](=O)[O-])cc2)/C1=C(/O)c1ccccn1 (centres undefined) | 0% (inactive) |
| Cc1ccc(Cc2cnc(NC(=O)c3ccc(Br)cc3)s2)cc1 | 0% (inactive) |
| COC(=O)C1=C(C)NC2=C(C(=O)CC(c3ccc(OC)cc3)C2)C1c1cccc(OC)c1OC (centres undefined) | 11% (inactive) |
| CCOC(=O)C1=C(C)N=c2s/c(=C\c3ccc(-c4ccc(Cl)cc4[N+](=O)[O-])o3)c(=O)n2C1c1ccc(OC)cc1 (centres undefined) | 43% (inactive) |
| COc1cccc(/C=N/NC(=O)c2ccccc2O)c1 | 11% (inactive) |
| O=C(Nc1ccc(Cl)c(-c2nc3ncccc3o2)c1)c1ccc(Cl)cc1Cl | 6% (inactive) |
| Cc1ccc(-c2nc3cc(Cl)cc(Cl)c3o2)cc1NC(=O)Cc1ccc(Cl)cc1 | 38% (inactive) |
| Cc1cccc(C2C(=O)c3ccccc3C2=O)c1C | 13% (inactive) |
| Cc1ccc(N(CC(=O)NC2CCCC2)S(=O)(=O)c2ccc(F)cc2)cc1 | 5% (inactive) |

| Structure (SMILES) | inhibition |
| --- | --- |
| O=C1C(Cl)=C(Nc2cccc(Cl)c2)C(=O)N1c1cc(Cl)ccc1Cl | 0% (inactive) |
| Cc1ccc(C2(C)N(O)C(C)C(c3ccccc3)=[N+]2[O-])cc1 (centres undefined) | 0% (inactive) |
| CCc1ncc(C(O)c2ccccc2OC)n1C (centres undefined) | 5% (inactive) |
| Cc1ccccc1OCCNc1cc(N2CCOCC2)ccc1[N+](=O)[O-] | 10% (inactive) |
| CN1C(=O)C(=Cc2ccc(I)o2)C(=O)N(C)C1=S | 21% (inactive) |
| Cc1ccccc1-n1c(O)c(/C=C2\C=CC=N2)c(=O)[nH]c1=O | 1% (inactive) |
| COc1ccc(N2C(=O)/C(=C/c3cccn3-c3ccc(Br)cc3)C(=O)NC2=S)cc1 | 29% (inactive) |
| COc1ccc(N2C(=O)/C(=C\c3cc(OC)ccc3O)SC2=S)cc1 | 22% (inactive) |
| O=S1(=O)CCC(NC(=S)N/N=C/c2ccc(Cl)c(Cl)c2)C1 (centres undefined) | 13% (inactive) |
| O=C(COc1ccccc1Cl)Nc1cccc(NC(=O)c2cccc(Cl)c2)c1 | 38% (inactive) |
| Cc1cc(/C=N/NC(=O)c2cc(Br)c(O)c(Br)c2)c(C)n1-c1cccc([N+](=O)[O-])c1 | 15% (inactive) |
| COc1ccc(-n2nnnc2SCC(=O)Nc2c(C)cc(C)cc2C)cc1 | 12% (inactive) |
| O=C(/C=C/c1ccccc1)Nc1nc2ccc(Br)cc2s1 | 48% (inactive) |
| COc1ccc(-c2ccc(/C=C3/C(=O)NN(c4ccc(C)c(Cl)c4)C3=O)o2)c([N+](=O)[O-])c1 | 24% (inactive) |
| O=C(/C=C/c1ccc(-c2ccc(Cl)cc2Cl)o1)c1ccccc1 | 13% (inactive) |
| CCC(C(=O)N1c2ccccc2C(C)=CC1(C)C)c1ccccc1 (centres undefined) | 50% (active) |
| O=C(Nc1ccc(-c2nc3cc(Cl)cc(Cl)c3o2)cc1)c1ccc2c(c1)OCCO2 | 58% (active) |
| CCOC(=O)c1sc(N/N=C/c2ccccc2C(F)(F)F)nc1C | 15% (inactive) |
| COc1cc(NC(=O)c2ccccc2F)ccc1NC(=O)c1cc2ccccc2o1 | 24% (inactive) |
| O=C(/C=C/c1ccco1)/C=C/c1ccc(-c2ccc(Cl)c(Cl)c2)o1 | 52% (active) |
| CCOC(=O)C1=C(C)NC2=C(C(=O)CC(c3ccc(OC)cc3)C2)C1c1ccccc1OC(C)C (centres undefined) | 1% (inactive) |
| COc1ccc(OC)c(NC(=O)c2ccc(N(C)S(=O)(=O)c3ccccc3)cc2)c1 | 13% (inactive) |
| CCCc1sc(NC(=O)c2ccc(OC)cc2)nc1-c1ccc(Br)cc1 | 42% (inactive) |
| O=C(/C=C/c1ccc(-c2ccccc2[N+](=O)[O-])o1)Nc1ccc(-c2nc3cc(Cl)ccc3o2)cc1 | 53% (active) |
